High-throughput results from PubChem BioAssay.
Jurkat NFkB inh: lowers PMA/ionomycin-induced NF-kB signal in Jurkat cells. PMA/ionomycin-induced NF-kB luciferase reporter, luminescence. inhibition, % at 4 µM. hit rate 0.53% among 330,000; in the data active = inhibition above about 50%
697 NFkB inh: lowers PMA/ionomycin-induced NF-kB signal in 697 B cells; 697 B-cell NF-kB luciferase reporter, 16 h; inhibition, % at 4 µM; hit rate 0.33% among 330,000; in the data active = inhibition above about 35%
Mdm2-MdmX inh: disrupts the human Mdm2-MdmX interaction. inhibition, % at 8 µM. SaOS-2 split-luciferase Mdm2/MdmX complementation, luminescence. O15151+Q00987. hit rate 3% among 330,000;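 active = inhibition of at least 50% at 8 µM in the primary screen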
A1 inh: inhibitors of the anti-apoptotic protein A1, read as caspase activation; MEF A1-2A-BIM cells, Caspase-Glo 3/7 luminescence, 3 h; percent of clofoctol response, vehicle zero; caspase activation, % (no concentration beside the values); hit rate 0.066% among 330,000;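 active = over half of replicate activation scores above 10%, or exactly half above 10 with the replicate mean above 10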
NTR1 agonist: activates human neurotensin receptor 1; P30989; NTR1-U2OS beta-arrestin-GFP spot imaging, agonist mode; activation, % at 20 µM; hit rate 0.17% among 330,000;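 active = activation at or above 40% of the spot to cytoplasm intensity ratio, with at least 20 cells analyzed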
Target sequence (P30989 whole entry, looked up): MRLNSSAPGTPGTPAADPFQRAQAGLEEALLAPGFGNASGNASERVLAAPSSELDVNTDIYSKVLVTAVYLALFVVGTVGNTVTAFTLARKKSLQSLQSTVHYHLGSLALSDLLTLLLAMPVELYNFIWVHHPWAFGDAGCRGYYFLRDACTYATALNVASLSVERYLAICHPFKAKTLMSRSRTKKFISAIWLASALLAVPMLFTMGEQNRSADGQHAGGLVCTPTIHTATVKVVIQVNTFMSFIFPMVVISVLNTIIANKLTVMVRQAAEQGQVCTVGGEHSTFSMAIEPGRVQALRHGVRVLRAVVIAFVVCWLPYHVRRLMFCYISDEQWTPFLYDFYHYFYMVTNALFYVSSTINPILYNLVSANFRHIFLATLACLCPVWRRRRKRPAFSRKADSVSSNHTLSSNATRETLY
Beta cell apopt: blocks beta cell apoptosis. INS-1E cytokine-induced death, ATP luminescence, 48 h; percent of positive-control rescue, neutral wells zero. protection from apoptosis, % (concentration not given with the values). hit rate 0.8% among 300,000;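 active = Every replicate reaches about 75%, or at least half do and their mean reaches it too, limit read from the data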;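 note: higher means more ATP so stronger rescue from cytokine killing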
697 NFkB conf: lowers PMA/ionomycin-induced NF-kB signal in 697 B cells; shares compounds with 697 NFkB inh; 697 B-cell NF-kB luciferase, 16 h; inhibition, % at 4 µM; hit rate 35% among 2,000; in the data active = inhibition mostly above about 28%, no sharp cut-off; inactive = mostly below about 22%
Large screens that a line does not name were inactive (follow-up assays come after a bar, where shown). An excerpt weighted towards active compounds, which were near 3.8% of everything screened.

O=C(Nc1ccc(C(F)(F)F)cc1)c1ccccc1-n1cnnn1	none
O=C(CSc1nnc(Nc2ccccc2F)s1)NC(=O)CN1CCCC1=O	none
O=C(COC(=O)C1CC1)Nc1ccc(OC(F)F)cc1	none
O=C(Cc1cccc2ccccc12)Nc1ccc(-c2cc3ccccc3oc2=O)cc1	697 NFkB inh 72 | 697 NFkB conf 50
Cc1ccc(S(=O)(=O)N2CCCCC2CCNC(=O)C(=O)NCc2ccncc2)cc1 (stereo not given)	697 NFkB inh 53 | 697 NFkB conf 52
COc1ccc(NC(=O)COc2cccc3c2OC(C)(C)C3)cc1OC	none
O=S(=O)(c1cccc(NC(=S)N2CCN(c3ccc(F)cc3)CC2)c1)C(F)F	none
Cc1nn(CC(=O)Nc2ccc3c(c2)OCO3)c(C)c1Cl	none
c1ccc(-c2nc3ccccc3c3nc4ccccc4n23)cc1	none
O=C(N/N=C/c1sc(N2CCOCC2)nc1-c1ccccc1)c1ccccc1F	697 NFkB inh 40.0 | 697 NFkB conf inactive
COc1cc(C(=O)Nc2nc(OC)c(-c3ccccc3)c(OC)n2)cc(OC)c1OC	697 NFkB inh 38 | 697 NFkB conf inactive
CCOC(=O)C1=C(COC(=O)/C=C/c2cccc(Br)c2)NC(=O)NC1C (stereo not given)	none
CSCC(=O)N1CCC(n2nccc2NC(=O)c2ccc3c(c2)OCO3)CC1	none
CC(=O)Nc1ccc2nc(C3CC3)n(Cc3ccc(Cl)cc3)c(=O)c2c1	none
Cc1cccc(NC(=O)CNC(=O)c2sc3ccccc3c2Cl)n1	none
COc1ccc2sc(-c3ccccc3OC)c(-c3ccc(OCCN4CCOCC4)cc3)c2c1	none (no result: Jurkat NFkB inh, A1 inh, Beta cell apopt)
Cc1ccc(/C=C/C(=O)NC2=NCCS2)cc1	none | 697 NFkB conf inactive
O=C(Nc1nc2nc(-c3ccccc3)cc(-c3ccccc3)n2n1)c1ccco1	697 NFkB inh 46.8 | 697 NFkB conf 30.4
O=C(CCCN1C(=O)S/C(=C/C=C/c2ccccc2)C1=O)Nc1ccc(C(=O)O)cc1	697 NFkB inh 49 | 697 NFkB conf 49
COC(=O)C(CC(=O)c1ccc(Br)cc1)n1nc(C)cc1C (stereo not given)	none
N/C(=N\OC(=O)COc1ccc(Br)cc1Cl)c1ccccn1	none | 697 NFkB conf inactive
COc1ccc(-c2nnn(Cc3ccccc3F)n2)cc1	none
O=C(COc1ccc(Cl)cc1)NNC(=O)c1ccccn1	none
CCN(c1ccccc1)S(=O)(=O)c1ccc(C(=O)Nc2ccc(C)cn2)cc1	none
CCS(=O)(=O)CCSc1nc2ccccc2s1	none
COc1ccc(NC(=O)c2cnn(-c3ccccc3)c2C)cc1	none
CC1(c2nnc(-c3cccc(Cl)c3)o2)CC(c2cccc(Cl)c2)=NO1 (stereo not given)	697 NFkB inh 37.3 | 697 NFkB conf 37.2
Cc1ccc(/C=C2\SC(=S)N(CCCC(=O)NNC(=O)c3ccccc3O)C2=O)cc1	697 NFkB inh 88 | 697 NFkB conf 76
CC1CCN(c2ccc(C(=O)OCC(=O)NCCN3C(=O)CSC3=O)cc2[N+](=O)[O-])CC1	697 NFkB inh 38 | 697 NFkB conf inactive
CC1CCN(c2cc(N3CCN(C(=O)c4ccc(F)c(F)c4)CC3)c([N+](=O)[O-])cc2F)CC1	697 NFkB inh 38 | 697 NFkB conf inactive
Cc1ccc(CCNS(=O)(=O)c2cc(Br)cnc2N)cc1	none
Cc1ccc(C(=O)NC(=S)Nc2ccc(-c3cc4ccccc4oc3=O)cc2)c(C)c1	697 NFkB inh 36 | 697 NFkB conf inactive
O=C(Nc1ccccc1N1CCOCC1)c1cnccn1	none
COCCn1c(-c2ccc(Cl)cc2Cl)nc2c(c(=O)c3ccccc3n2C)c1=O	697 NFkB inh 41 | 697 NFkB conf inactive
CCc1ccc(-c2nc(CSCC(=O)NC3CC3)c(C)o2)cc1	697 NFkB inh 96.9 | 697 NFkB conf 92.8
O=C(NCc1ccccn1)c1cccc(S(=O)(=O)NCc2ccccc2)c1	none (no result: Beta cell apopt)
Cc1csc(NC(=O)Cc2c(F)cccc2Cl)n1	none
N#Cc1ncc(-c2ccc3c(c2)OCCOCCOCCOCCO3)nc1C#N	none
O=S(=O)(c1ccc(Br)s1)N1CCN(c2ccc(F)cc2)CC1	none
O=C(NCCS(=O)(=O)N1CCN(c2cccc(Cl)c2)CC1)c1ccco1	697 NFkB inh 35 | 697 NFkB conf inactive
Cc1ccc(OCC(=O)NC2=NCCS2)cc1	none
Cc1ccn2cc(CCNC(=O)COc3ccccc3)nc2c1	none | 697 NFkB conf inactive
CC(=O)N(Cc1c(C)nn(-c2ccccc2)c1Cl)c1ccc(Cl)cc1	none (no result: Beta cell apopt)
CCOC(=O)c1nn(-c2ccc3c(c2)CCN3C(C)=O)cc1O	697 NFkB inh 36.3 | 697 NFkB conf inactive
CN(C)C(CNC(=O)C1CC(=O)N(Cc2ccccc2)C1)c1ccccc1 (stereo not given)	none
CN(C)c1ccc(Nc2ccc([N+](=O)[O-])cn2)cc1	none (no result: Beta cell apopt)
O=C(CS(=O)(=O)Cc1ccccc1)Nc1nc2c(s1)CCCC2	none
NC(=O)C1CCN(CC(=O)Nc2ccccc2C(=O)NC2CC2)CC1	none
CCOC(=O)N1CCN(C(=O)CSCC(=O)Nc2nc(-c3ccc(OC)cc3)cs2)CC1	none
COc1cc(NC(=O)CSc2nnnn2C2CCCC2)cc(OC)c1	none
COc1ccc(CC(=O)Nc2ccc(-c3noc(COc4ccccc4C)n3)cc2)cc1	none
Cc1ccc(-c2csc(N3CCC(C(N)=O)CC3)n2)cc1	none
O=C(N/N=C/c1cc([N+](=O)[O-])ccc1Cl)c1cc(-c2ccccc2)nc2ccccc12	none
O=C(NCc1ccccc1C(F)(F)F)C1CCC(=O)N(C2CC2)C1 (stereo not given)	none
O=C(NC1CCCc2ccccc21)c1ccc(Br)cc1 (stereo not given)	none
O=C(CN1C(=O)NC2(CCc3ccccc32)C1=O)Nc1ccc(Br)cc1F (stereo not given)	none (no result: A1 inh, Beta cell apopt)
Cc1cc(C(=O)N/N=C/c2sc(N3CCOCC3)nc2-c2ccccc2)c(C)o1	697 NFkB inh 40.4 | 697 NFkB conf inactive
COC(=O)c1c(NC(=O)C2c3ccccc3Oc3ccccc32)sc(C)c1C	none
CCOC(=O)N1CCN(C(=O)COC(=O)Cc2ccc(Cl)cc2)CC1	none
Cc1cccc(-c2cc3nc4c(c(N5CCC6(CC5)OCCO6)n3n2)CCCC4)c1	none
CCC(CO)Oc1cc(NCc2ccccc2O)c2ncn(C(C)C)c2c1 (stereo not given)	697 NFkB inh 45 | 697 NFkB conf 46
CCOc1cc(CN2CCC(n3nccc3NC(=O)C3CC3)CC2)ccc1O	none
COc1ccc(-c2noc(CCC(=O)Nc3ccc(C)c(C)c3)n2)cc1	none (no result: Beta cell apopt)
N/C(=N\OC(=O)/C=C/c1ccccc1Cl)c1cccnc1	none
c1ccc([C@H]2CN3C(=N2)Sc2ccccc23)cc1	none | 697 NFkB conf inactive
